{
  "source": "PubChem BioAssay (EPA / NIEHS)",
  "note": "Active and inactive are the calls of the source. Rule for the calls: active = hit-call score of the fitted dose curve at least 0.9, where 1 is the maximum; inactive = score below 0.9.",
  "data": [
    {"experiment": "ATG_AP_2_CIS: Attagene CIS-FACTORIAL HepG2 Assay for human Activator Protein 2 (AP-2) (AID 2282932)", "details": "HepG2 AP-2 cis-reporter, Attagene transcription factor profiling; actives raise or lower the signal", "description": "ATG_CIS is a cell-based, multiplexed-readout assay that uses HepG2, a human liver cell line, with measurements taken at 24 hours after chemical dosing in a 24-well plate.ATG_AP_2_CIS is one of 52 assay component(s) measured or calculated from the ATG_CIS assay. It is designed to make measurements of mRNA induction, a form of inducible reporter, as detected with fluorescence intensity signals by Reverse transcription polymerase chain reaction (RT-PCR) and Capillary electrophoresis technology.Data from the assay component ATG_AP_2_CIS was analyzed into 1 assay endpoint. This assay endpoint, ATG_AP_2_CIS, was analyzed with bidirectional fitting relative to DMSO as the negative control and baseline of activity. Using a type of inducible reporter, measures of mRNA for gain or loss-of-signal activity can be used to understand the reporter gene at the transcription factor-level as they relate to the gene TFAP2A and TFAP2B and TFAP2D. Furthermore, this assay endpoint can be referred to as a primary readout, because this assay has produced multiple assay endpoints where this one serves a reporter gene function. To generalize the intended target to other relatable targets, this assay endpoint is annotated to the dna binding intended target family, where the subfamily is basic helix-turn-helix leucine zipper.\nHuman liver HepG2 cells are transiently transfected with multiple reporter transcription units (MRTUs) in 6-well plates using FuGene 6 reagent (Roche; 3 ml FuGene/1 mg DNA). The MRTU constructs are regulated by a cis-regulating element (promoter). […] A major difference between the CIS and TRANS system is that in CIS activities of endogenous TFs are measured, whereas the TRANS assay evaluates changes in activities of exogenous, chimeric NR-Gal4 proteins. […] At the end of 24 hour incubation, total RNA was isolated using TriZol reagent (Invitrogen). The isolated RNA is then reverse-transcribed using oligo(dT) primer and Mo-MLV reverse transcriptase (Invitrogen) with DNAse I (Ambion) treatment for 30 min. The one-tenth of the produced cDNA was amplified by PCR using Taq DNA polymerase (Invitrogen) and two reporter sequence-specific primers. The PCR products were fluorescently labeled by primer extension with 6-arboxyfluorescein (6-FAM) 5'-labeled reporter sequence-specific primer (2 min at 95 C, 20 s at 68 C and 10 min at 72 C) and these products were digested with 5U of HpaI (New England Biolabs) for 2h at 37 C. The fragments were purified using Qiaquick PCR columns (Qiagen), analyzed on an ABI 3130xL genetic analyzer (Applied Biosystems) with peak positions identified by using a set of X-rhodamine (ROX)-labeled MapMarker1000 molecular weight standards (BioVentures). The raw capillary electrophoresis data was processed using Attagraph software (Attagene).", "values": [
      {"smiles": "O=CN1CCOCC1", "outcome": "inactive"},
      {"smiles": "CCCCCCOCCOCCO", "outcome": "inactive"},
      {"smiles": "C=COCCOCCOC=C", "outcome": "inactive"},
      {"smiles": "CCCCCC(C)=O", "outcome": "inactive"},
      {"smiles": "CCCCCCCCCCCCN1CCCCCC1=O", "outcome": "inactive"},
      {"smiles": "CC(C)=CCCC(C)CCOC=O", "note": "(stereo not given)", "outcome": "inactive"},
      {"smiles": "Cc1ccc(OC(=O)c2ccccc2O)cc1", "outcome": "inactive"},
      {"smiles": "CCC1(c2ccccc2)C(=O)NCNC1=O", "outcome": "inactive"},
      {"smiles": "COc1cc(CCC(C)=O)ccc1O", "outcome": "inactive"},
      {"smiles": "CCOC(=O)c1ccc(N)cc1", "outcome": "inactive"},
      {"smiles": "CC(C)Nc1nc(N)nc(Cl)n1", "outcome": "inactive"},
      {"smiles": "O=CCc1ccccc1", "outcome": "inactive"},
      {"smiles": "CC(=O)O[C@@H]1C[C@@H]2CC[C@@]1(C)C2(C)C", "outcome": "inactive"},
      {"smiles": "CCCCN(CCCC)C(=O)N(CCCC)CCCC", "outcome": "inactive"},
      {"smiles": "CC(C)C(OC(=O)c1ccccc1)C(C)(C)COC(=O)c1ccccc1", "note": "(stereo not given)", "outcome": "inactive"},
      {"smiles": "CCCOCCO", "outcome": "inactive"},
      {"smiles": "CCc1cc(C(C)(C)C)c(O)c(C(C)(C)C)c1", "outcome": "inactive"},
      {"smiles": "NCC1CCCC(CN)C1", "note": "(stereo not given)", "outcome": "inactive"},
      {"smiles": "CC(=O)C(C)O", "note": "(stereo not given)", "outcome": "inactive"},
      {"smiles": "O=C(CS)OCCOC(=O)CS", "AC50": "100 µM (active)"},
      {"smiles": "Cc1cc(=O)oc2cc(N(C)C)ccc12", "outcome": "inactive"},
      {"smiles": "CCCC1O[C@@H]2C[C@H]3[C@@H]4CCC5=CC(=O)C=C[C@]5(C)[C@H]4[C@@H](O)C[C@]3(C)[C@]2(C(=O)CO)O1", "note": "(stereo not given in full)", "outcome": "inactive"},
      {"smiles": "CCC(C)c1cc([N+](=O)[O-])cc([N+](=O)[O-])c1OC(=O)OC(C)C", "note": "(stereo not given)", "AC50": "39.7 µM (active)"},
      {"smiles": "C[C@H]1O[C@@H](O[C@H]2[C@@H](O)C[C@H](O[C@H]3[C@@H](O)C[C@H](O[C@H]4CC[C@@]5(C)[C@H](CC[C@@H]6[C@@H]5C[C@@H](O)[C@]5(C)[C@@H](C7=CC(=O)OC7)CC[C@]65O)C4)O[C@@H]3C)O[C@@H]2C)C[C@H](O)[C@@H]1O", "AC50": "0.0857 µM (active)"},
      {"smiles": "CS(=O)(=O)c1ccc(C2=C(c3ccccc3)C(=O)OC2)cc1", "outcome": "inactive"},
      {"smiles": "COCCOC(=O)c1ccccc1C(=O)OCCOC", "outcome": "inactive"},
      {"smiles": "CC(C)(CO)[C@@H](O)C(=O)NCCC(=O)O", "outcome": "inactive"},
      {"smiles": "Clc1ccc(C(c2ccccc2Cl)C(Cl)Cl)cc1", "note": "(stereo not given)", "outcome": "inactive"},
      {"smiles": "[O-]n1ccccc1=S.[O-]n1ccccc1=S.[Zn+2]", "outcome": "inactive"},
      {"smiles": "CC(=O)CC(=O)Nc1ccccc1", "outcome": "inactive"},
      {"smiles": "CC(=O)C1(C)CC2=C(CCCC2(C)C)CC1C", "note": "(stereo not given)", "AC50": "76.1 µM (active)"},
      {"smiles": "CC(=O)O[C@@H]1CC2CCC1(C)C2(C)C", "note": "(stereo not given in full)", "outcome": "inactive"},
      {"smiles": "O=C(O)c1cccnc1C(=O)O", "outcome": "inactive"},
      {"smiles": "CCCCCCCCCCCCCCN(CCO)CCO", "outcome": "inactive"},
      {"smiles": "OC[C@H]1O[C@@H]2O[C@H]3[C@H](O)[C@@H](O)[C@@H](O[C@H]4[C@H](O)[C@@H](O)[C@@H](O[C@H]5[C@H](O)[C@@H](O)[C@@H](O[C@H]6[C@H](O)[C@@H](O)[C@@H](O[C@H]7[C@H](O)[C@@H](O)[C@@H](O[C@H]8[C@H](O)[C@@H](O)[C@@H](O[C@H]9[C@H](O)[C@@H](O)[C@@H](O[C@H]1[C@H](O)[C@H]2O)O[C@@H]9CO)O[C@@H]8CO)O[C@@H]7CO)O[C@@H]6CO)O[C@@H]5CO)O[C@@H]4CO)O[C@@H]3CO", "outcome": "inactive"},
      {"smiles": "Cc1ncc[nH]1", "outcome": "inactive"},
      {"smiles": "c1ccc(CN(Cc2ccccc2)Cc2ccccc2)cc1", "outcome": "inactive"},
      {"smiles": "Nc1ccc2c(O)cc(S(=O)(=O)O)cc2c1", "outcome": "inactive"},
      {"smiles": "Cc1ccc(-c2ccccc2)cc1", "outcome": "inactive"},
      {"smiles": "O=C1c2ccccc2C(=O)c2c(O)ccc(O)c21", "outcome": "inactive"}
    ]}
  ]
}
